Experimental data reported in PubChem BioAssay AID720504 (National Center for Advancing Translational Sciences (NCATS), 2013).
Among all 360,000 compounds or so, about 10,000 (2.8%) were called active. Not shown: some 4% with an inconclusive outcome. Many of the other results were omitted from the sample, so actives are more common in it than they were. Unmarked numbers belong to inactive results. Calls come from the whole dose curve; as a rule, active = well fitted inhibition curve with a large enough effect; inconclusive = small, poorly fitted or top-dose-only effect; inactive = flat fitted curve, though single readings scatter.
% is set by controls: 0 for no effect and ±100 for the full control effect; potency is the fitted concentration of half-maximal effect.
Note: nearly all actives have a fitted effect of over 65% in size.
Throughout, for max response, negative = inhibition: series mostly up to about 57 µM.

What follows are compounds tested against Serine/threonine-protein kinase PLK1 (Homo sapiens) (UniProt P53350) (assay: qHTS for Inhibitors of PLK1-PDB (polo-like kinase 1 - polo-box domain): Primary Screen). Conditions: Plk1 PBD binding of FITC phosphopeptide, fluorescence polarization.
Sequence of Serine/threonine-protein kinase PLK1 (Homo sapiens) (P53350 whole entry, looked up, the tested form may be a part): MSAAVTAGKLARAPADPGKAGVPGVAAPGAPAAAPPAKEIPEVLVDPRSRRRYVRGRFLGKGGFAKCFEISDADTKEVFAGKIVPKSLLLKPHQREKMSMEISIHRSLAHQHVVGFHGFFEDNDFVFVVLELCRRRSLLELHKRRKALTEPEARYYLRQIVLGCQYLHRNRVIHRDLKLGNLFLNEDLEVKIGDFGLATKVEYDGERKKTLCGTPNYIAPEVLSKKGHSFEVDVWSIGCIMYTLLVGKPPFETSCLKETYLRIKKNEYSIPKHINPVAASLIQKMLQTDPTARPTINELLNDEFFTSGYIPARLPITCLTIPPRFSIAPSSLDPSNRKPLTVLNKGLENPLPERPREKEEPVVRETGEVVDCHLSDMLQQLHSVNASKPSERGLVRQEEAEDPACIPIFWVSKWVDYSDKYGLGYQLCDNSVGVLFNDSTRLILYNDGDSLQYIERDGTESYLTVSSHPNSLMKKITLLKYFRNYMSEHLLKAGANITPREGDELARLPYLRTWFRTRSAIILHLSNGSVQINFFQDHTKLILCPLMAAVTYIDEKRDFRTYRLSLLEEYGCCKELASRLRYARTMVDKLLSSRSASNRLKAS
With `Cc1cccc(C)c1NC(=O)CN1CCN(c2ccc(F)cc2)CC1` the max response, negative = inhibition was -2.75%. For `COCC(C)NC(=O)c1ccc(Cl)c(Cl)c1` (stereo not drawn), the max response, negative = inhibition was -9.11%. `COC(=O)c1c(NC(C)=O)sc(C(=O)Nc2ccccc2OC)c1C` was tested, and the Potency was 21.2 µM (active). With `COc1ccc(CNC(=O)CN2C(=O)c3ccccc3S2(=O)=O)cc1` the Potency was 26.7 µM (active). With `Cc1ccccc1Cn1c(C)c(C(=O)NCc2cccc(C(F)(F)F)c2)sc1=O` the max response, negative = inhibition was -4.46%. With `COC(=O)c1ccc(N2CCOCC2)c(NC(=O)c2ccc3c(c2)OCCO3)c1` the max response, negative = inhibition was 0.435%. `COCCCn1c(C(=O)NC2CCCCC2)cc2c(=O)n3cccc(C)c3nc21` showed a max response, negative = inhibition of -6.64%. `CC(C)Oc1ccc(CCc2n[nH]c(=S)n2Cc2ccccc2)cc1` showed a max response, negative = inhibition of -8.99%. In the case of `c1cc(-c2ccc3[nH]ccc3c2)n2ccnc2c1`, the max response, negative = inhibition was -9%. `COC(=O)c1ccc2nc(-c3ccccc3)c(Cc3ccc(OC)cc3C)n2c1` was tested, and the max response, negative = inhibition was -8.32%. `S=c1[nH]c2ccccc2c2ccccc12` was tested, and the Potency was 18.9 µM (active). For `CC(C)(O)C#Cc1ccc(CNC[C@H]2O[C@@H](n3cnc4c(=O)[nH]c(N)nc43)[C@H](O)[C@@H]2O)s1`, the max response, negative = inhibition was 0.0305%. `NS(=O)(=O)c1ccc(NC(=S)NNC(=O)c2cccs2)cc1` was tested, and the Potency was 29.9 µM (active). In the case of `Cc1cccc(CN2CCN(C3CN(Cc4cn(Cc5cc(C)cc(C)c5)nn4)S(=O)(=O)C3)CC2)c1` (stereo not drawn), the max response, negative = inhibition was -3.6%. For `Cc1sc2ncn(CC(=O)NCCN(C)C)c(=O)c2c1S(=O)(=O)N1CCC(C)CC1`, the max response, negative = inhibition was -12.5%. `O=C(NNC(=S)Nc1ccc(Br)cc1Cl)c1ccco1` showed a max response, negative = inhibition of -12.7%. `Cc1c(C#N)c(NC(=O)c2ccccc2)n(Cc2ccccc2)c1C` gave a max response, negative = inhibition of -4.49%. `CSc1ncc(C(=O)NCCCc2ccccc2)c(C)n1` was tested, and the max response, negative = inhibition was -4.81%. `C=CCC[C@H](CCCCC)OC(=O)/C=C/[C@H](O)[C@@H](O)C[C@@H](O)CC=C` was tested, and the max response, negative = inhibition was -13.7%. For `Cc1nccn1-c1ccc(NC(=O)[C@H]2O[C@@H](n3cnc4c(N)ncnc43)[C@H](O)[C@@H]2O)cc1`, the max response, negative = inhibition was -3.34%. Compound `NC(=O)C1(N2CCCC2)CCN(Cc2ccccc2)CC1` has a max response, negative = inhibition of -7.37%. For `O=CNc1cc(-c2ccc(C(=O)N3CCOCC3)cc2)cn2c(-c3ccc(F)cc3)cnc12`, the max response, negative = inhibition was -25.7%. `COc1ccc(C(C)(NC(C)=O)c2nc(-c3ccc(S(C)(=O)=O)cc3)cs2)cc1` (stereo not drawn) showed a max response, negative = inhibition of 0.405%. In the case of `COC(=O)c1cccc(-n2[nH]nnc2=S)c1`, the Potency was 23.8 µM (active). `CC1(C(=O)Nc2cccc(Oc3ccccc3)c2)CCN1Cc1ccccc1Cl` (stereo not drawn) was tested, and the max response, negative = inhibition was -5.84%. In the case of `Cc1ccc(-c2nn(-c3ccccc3)cc2C(=O)NC2CCC(O)CC2)cc1` (stereo not drawn), the max response, negative = inhibition was 6.03%. `COc1cc(CCN=Cc2ccccc2O)c([N+](=O)[O-])cc1OC` gave a max response, negative = inhibition of -15.3%. `CCN(CC)CCn1cnc2c1c(=O)[nH]c(=O)n2Cc1ccccc1` was tested, and the max response, negative = inhibition was -4.34%. With `CCn1c(SCC(=O)N2CCCC2=O)nc2ccccc21` the max response, negative = inhibition was -10%. With `CCOc1ccc2nc(NCCNC(=O)C(C)(C)C)c(C)cc2c1` the Potency was 26.7 µM (active). `Cc1ccc(-n2c(N)c(C(=O)N3CCOCC3)sc2=S)c(C)c1` was tested, and the Potency was 18.9 µM (active). In the case of `Cc1cnc(NC(=O)CSc2nnc(-c3ccc(Cl)cc3Cl)n2N)s1`, the Potency was 23.8 µM (active). With `O=C(O)CC/C(=C\c1cc2c(cc1Br)OCO2)c1nc2ccccc2s1` the Potency was 23.8 µM (active). `CC(=O)c1ccccc1NC(=O)COC(=O)C1COc2ccccc2O1` (stereo not drawn) gave a max response, negative = inhibition of 4.38%. `CCCC(=O)N1CCC1(C)C(=O)Nc1ccc(-n2cncn2)cc1` (stereo not drawn) showed a max response, negative = inhibition of -11.3%. For `COc1ccc(C(CNC(=O)CSc2ccccc2)N2CCOCC2)cc1` (stereo not drawn), the max response, negative = inhibition was -29.4%. In the case of `CC1(C(=O)Nc2ccc3c(c2)OCCO3)CN(S(C)(=O)=O)CC(=O)N1Cc1cccc(F)c1` (stereo not drawn), the max response, negative = inhibition was -14.7%. With `COc1ccc(Nc2nc(-c3cccnc3)nc3ccccc23)cn1` the Potency was 21.2 µM (active). With `CCOc1ccc(C(=O)COC(=O)c2ccc(-n3cnnn3)cc2)cc1` the max response, negative = inhibition was 2.47%. Work on `O=C(CN1CCOCC1)Nc1cccc([N+](=O)[O-])c1` yielded a max response, negative = inhibition of -23.6%. `O=C(NNS(=O)(=O)Cc1ccccc1)c1ccc([N+](=O)[O-])cc1` gave a max response, negative = inhibition of -14.2%. `CCN(CC)C(=O)c1sc2nc(-c3ccccc3)ccc2c1N` gave a max response, negative = inhibition of -8.25%. With `CCOC(=O)[C@]12CCCC=C1N(CCC1=CCCCC1)C(=O)[C@H](CC(=O)N1CCCCC1)C2` the max response, negative = inhibition was -0.904%. For `Cc1ccc(NC(=O)C(=O)NCC2CCN(C(=O)c3cccc([N+](=O)[O-])c3)CC2)cc1`, the Potency was 29.9 µM (active). In the case of `O=C(O)COc1nsnc1N1CCOCC1`, the max response, negative = inhibition was -5.74%. `CC1Cc2[nH][nH]c(=O)c2C(C2CC2)O1` (stereo not drawn) was tested, and the max response, negative = inhibition was -23.1%. In the case of `C[C@H](CO)N1C[C@H](C)[C@@H](CN(C)C(=O)c2cccc(F)c2)Oc2cc(-c3cncnc3)ccc2S1(=O)=O`, the max response, negative = inhibition was -2.44%. For `CC(C)NC(=O)N1Cc2cc(C(=O)NCC(F)(F)F)nc(-c3cccc(-c4cc5ccccc5o4)c3)c2[C@@H]1CCO`, the max response, negative = inhibition was -2.2%. In the case of `C[C@@H]1CN([C@@H](C)CO)C(=O)CCCn2nncc2CO[C@H]1CN(C)Cc1ccc(C(F)(F)F)cc1`, the max response, negative = inhibition was -1.98%. Compound `COc1ccccc1N1CCN(c2ncnc3sc(C)c(-c4ccccc4)c23)CC1` has a max response, negative = inhibition of 8.83%. `C=Cc1ccc(C(=O)N2CCCC(CCC(=O)N3CCN(c4ccccn4)CC3)C2)cc1` (stereo not drawn) was tested, and the Potency was 21.2 µM (active). With `CC(C)OCCCNC(=O)CN1C(=O)/C(=C/c2ccccc2F)Oc2ccccc21` the Potency was 26.7 µM (active). With `Fc1ccc(COc2ccc(-c3nnco3)cc2)cc1` the max response, negative = inhibition was 2.81%. `CN(Cc1ccccc1)C(=O)[C@@H]1CCCN1C(=O)[C@@H]1CCCN1C(=O)c1c(F)cccc1F` was tested, and the max response, negative = inhibition was -9.51%. With `Cc1nc(C(=O)N2CCCC(C(=O)c3ccc(Cl)cc3)C2)cs1` (stereo not drawn) the Potency was 26.7 µM (active). `C=CCOc1c(Br)cc(/C=N\n2nnnc2N)cc1OC` was tested, and the max response, negative = inhibition was -13.9%. `CCCNC(=O)C[C@@H]1CC[C@@H]2[C@H](COC[C@H](O)CN2C(=O)c2cc(Cl)cc(Cl)c2)O1` gave a max response, negative = inhibition of -0.764%. Work on `CC(=O)c1cccc(-c2cnc3c(NC=O)cc(-c4ccc(N(C)C)cc4)cn23)c1` yielded a max response, negative = inhibition of -10.2%. In the case of `CC1CCCC(NC(=O)COC(=O)c2ccccc2C(=O)N(C)C2CCCCC2)C1C` (stereo not drawn), the max response, negative = inhibition was -13.1%. `Cc1ccc(Cl)c(OCC(=O)N2CCc3ccccc3C2)c1` gave a max response, negative = inhibition of -3.49%. With `Cc1nn(C)cc1N1C(=O)c2cccc3c(N)ccc(c23)C1=O` the Potency was 2.38 µM (active). In the case of `CSCCC(c1nnnn1Cc1ccccc1)N1CCN(C/C=C/c2ccccc2)CC1` (stereo not drawn), the max response, negative = inhibition was -5.15%. In the case of `COC(=O)c1nc(NC(=O)c2ccc(Cl)cc2)n[nH]1`, the Potency was 26.7 µM (active). Work on `Cc1cc(O)ccc1-c1cc(C(=O)NCc2cc(C(F)(F)F)cc(C(F)(F)F)c2)[nH]n1` yielded a max response, negative = inhibition of 3.49%. `CC1CCN(c2ccc3c(c2)S(=O)(=O)c2cc(C(=O)O)ccc2C3=O)CC1` showed a max response, negative = inhibition of 2.83%. Compound `Cc1cc(C)c(NC(=O)CN2CCCCCC2)c(C)c1` has a max response, negative = inhibition of -2.23%. `CCCCCc1c(Cc2ccccc2)ncn1CCc1ccccc1OC` was tested, and the max response, negative = inhibition was -12.9%. `CCNC(=O)C1CCCN(C(=O)c2ccc(OC)cc2OC)CC1` (stereo not drawn) was tested, and the max response, negative = inhibition was -11.4%. For `CCOc1cc(/C=N/O)ccc1OCc1ccccc1F`, the max response, negative = inhibition was 5.59%. `CC(C)(C)C(=O)CSc1nc2ccccc2o1` gave a max response, negative = inhibition of -18%. With `COc1ccc([C@H]2C[C@@H](n3cc(COC(=O)c4ccccc4)nn3)[C@H](O)CN2C(=O)c2cccs2)cc1` the max response, negative = inhibition was -9.99%. `COc1ccc(CN2C(=O)C(CC(=O)NCCN3CCOCC3)CC(C(=O)N(C(C)C)C(C)C)=C2C)cc1` (stereo not drawn) gave a max response, negative = inhibition of 4.68%. `O=C(NCCN1CCN(C(=O)c2cccc([N+](=O)[O-])c2)CC1)C(=O)NCc1ccc(Cl)cc1` showed a max response, negative = inhibition of 2.99%. `CCc1nc2ccc(C(=O)N3CCN(S(=O)(=O)CC)CC3)cn2c1N(C=O)CCC(C)C` showed a max response, negative = inhibition of -4.19%. Work on `C#CCN(C[C@H]1[C@H](OC(=O)NC2CCCC2)[C@H](OC(=O)NC2CCCC2)C[C@H]2C(=O)N(c3ccccc3)C(=O)[C@@H]12)S(=O)(=O)c1ccc(C)cc1` yielded a max response, negative = inhibition of -0.644%. For `Cc1[nH]c2ccccc2c1C(=O)c1cc([C@H](NC(=O)OC(C)(C)C)C(C)C)sc1N`, the max response, negative = inhibition was -13.9%. In the case of `C[C@H](CO)N1C[C@H](C)[C@@H](CN(C)C(=O)Nc2ccc3c(c2)OCO3)Oc2c(cccc2N(C)C)C1=O`, the max response, negative = inhibition was -11.3%. For `CC1(C(=O)NCC2CCOCC2)Cc2c(-c3cccc(C(N)=O)c3)ccnc2O1` (stereo not drawn), the max response, negative = inhibition was -6.03%. `Cc1ccc(C(=O)N2CCCCCC2)cc1Br` was tested, and the Potency was 26.7 µM (active). For `NC(c1csc(NC(=O)Nc2cccc(C(F)(F)F)c2)n1)C1CCCCC1` (stereo not drawn), the max response, negative = inhibition was -5.95%. With `Cc1c(NC(=O)CSc2nnc(-c3cccnc3)n2N)c(=O)n(-c2ccccc2)n1C` the max response, negative = inhibition was -7.37%. Work on `Cc1ccc(NC(=O)Cc2nnc(SCC(=O)Nc3nncs3)n2C)cc1` yielded a max response, negative = inhibition of -3.59%. With `Cc1nc(C(F)(F)F)ccc1C(=O)N1CCC1(C)C(=O)NS(=O)(=O)c1ccc(F)cc1F` (stereo not drawn) the max response, negative = inhibition was 1.72%.
